# Screens as filed in PubChem.
# Sm TGR inh: blocks Schistosoma mansoni thioredoxin glutathione reductase | Q962Y6 | purified TGR, DTNB reduction, TNB absorbance 405 nm | Potency, µM (highest dose often 114 µM), without a hit: at the highest dose activity change, negative = inhibition, most hits filed as inhibitors | hit rate 3% among 360,000 | AID 485364; note: potency is the fitted concentration of half-maximal effect; nearly all actives have a fitted effect of over 60% in size
#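 TGR 20 nM + NADPH 100 uM (dispensed conc.), cpd preinc 15 min RT; start with NADPH (500 uM addition) then DTNB (15 mM addition). Kinetic TNB absorbance, 405 nm filter. Four-parameter Hill fit across titration.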
# FMDV inh: antivirals against foot and mouth disease virus; FMDV antiviral cell-based qHTS; Potency, µM (doses to about 57.9 µM), inactives show at the top dose activity change, negative = inhibition, usual class: inhibitors; hit rate 1.2% among 410,000; AID 1159524; calls by dose curve; tested in HEK293T cells; note: read-out not given here; potency is the fitted concentration of half-maximal effect; nearly all actives have a fitted effect of over 45% in size
# HCMV inh: human cytomegalovirus inhibition | HFF cells, HCMV-luciferase reporter, 72 h; active compounds read low | activity change, negative = inhibition, % at 57.5 µM | hit rate 4.5% among 410,000 | AID 1259415; in the data active = activity change below about -60%; inconclusive = no clear call, values can overlap the other calls; inactive = above about -39%
#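 Luciferase read-out from HCMV-luciferase-infected HFFs (MOI 1 PFU/cell) 72 h post infection at 37C; compounds added after 16 h cell attachment; activity normalized between buffer-only basal and Salinomycin (10uM) inhibitor controls.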
# Tb PYK inh: inhibitors of Trypanosoma brucei pyruvate kinase. Q57TT1. TbPYK enzyme, Kinase-Glo Plus ATP luminescence, 45 min. Potency, µM (highest dose often 76.8 µM), inactives show at the top dose activity, negative = inhibition, hits mostly inhibitors. hit rate 0.12% among 410,000; note: potency is the fitted concentration of half-maximal effect; nearly all actives have a fitted effect of over 50% in size
#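 In this concentration-response screen, enzyme-free wells defined baseline while DMSO plates tracked drift. Each reaction combined TbPYK, substrate, compound and 130 uM ADP for 45 min at room temperature. Kinase-Glo Plus luminescence gave the signal.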
# RE007 growth inh: less growth of the S. pombe RE007 Vpr strain. S. pombe RE007 Vpr strain, BacTiter-Glo ATP luminescence, 24 h. Potency, µM (highest dose often 92.2 µM), without a hit: top-dose activity change, negative = less growth, hits mostly inhibitors. hit rate 0.21% among 360,000; active = well fitted falling curve with a large enough effect; inconclusive = small, poorly fitted or top-dose-only effect; inactive = no such curve, though single readings can be large or run the other way; note: potency is the fitted concentration of half-maximal effect; nearly all actives have a fitted effect of over 50% in size
#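 Fission yeast strain RE007, carrying one chromosomally integrated HIV-1 vpr copy, was seeded at OD 0.01 in PMG+AL medium with 23 nL pinned compound. After 24 h at 30 °C and 99% humidity, viability was read by BacTiter-Glo luminescence.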
# Giardia FBPA inh: blocks Giardia fructose-bisphosphate aldolase activity | AID 2451 | hit rate 0.71% among 290,000 | purified Giardia FBPA | Potency, µM (titrated, usually from 59.6 µM), for the others: top-dose activity, negative = inhibition, hits mostly inhibitors; note: potency is the fitted concentration of half-maximal effect; nearly all actives have a fitted effect of over 55% in size
# Target sequence (A8B2U2 whole entry, looked up): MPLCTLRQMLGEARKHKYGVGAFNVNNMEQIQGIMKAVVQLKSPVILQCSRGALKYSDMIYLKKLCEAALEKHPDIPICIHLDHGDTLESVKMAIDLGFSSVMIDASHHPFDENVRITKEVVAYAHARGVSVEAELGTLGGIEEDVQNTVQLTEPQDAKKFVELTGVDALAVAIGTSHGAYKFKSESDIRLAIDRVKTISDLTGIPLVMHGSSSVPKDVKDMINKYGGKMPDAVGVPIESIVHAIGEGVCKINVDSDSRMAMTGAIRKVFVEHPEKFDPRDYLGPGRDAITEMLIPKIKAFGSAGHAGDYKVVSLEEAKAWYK
#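 40 nM FBPA preincubated 10 min at RT with compound (up to 57.5 uM final), then substrate plus GAPDH/TPI/NAD/arsenate coupling and diaphorase/resazurin added. Fluorescence read after 20 min at RT, 525/598 nm.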
# * marks the source's active call; other numbers are inactive results; ? = inconclusive; . = not tested or not shown; [ ] = remark or other dose. Most compounds without a hit are left out; they make up all but 7.7% or so of the library. Unless noted, calls come from the whole dose curve; as a rule, active = well fitted curve in the direction sought with a large enough effect; inconclusive = small, poorly fitted or top-dose-only effect, or another doubt; inactive = no such curve, though single readings can be large; an effect the other way counts as inactive or inconclusive. % is set by controls: 0 for no effect and ±100 for the full control effect.
SMILES,Sm TGR inh,FMDV inh,HCMV inh,Tb PYK inh,RE007 growth inh,Giardia FBPA inh
O=C(NCCc1ccc(F)cc1)C(=O)NCC(c1ccco1)S(=O)(=O)c1ccccc1 (stereo unspecified),-23%,-19%,?,-6%[15.4 µM],.,.
C[C@H]1CCC[C@H](O)CCCCCc2cc(O)cc(O)c2C(=O)O1,6%,11µM*,-98*,-9%,-5%[18.4 µM],19%
Cc1ccc(-n2c(-c3ccco3)n[nH]c2=S)cc1,7%,-2%,-14,6.3µM*,7%,6%
O=C1N[C@H](Cc2ccccc2)COC(=O)[C@H](Cc2ccc(F)cc2)CC/C=C/C[C@H]1CC(=O)N(CCO)Cc1ccccc1,.,-18%,-27,0%,6%,.
CCOC(=O)C1=CCN(S(=O)(=O)c2ccc(Br)cc2)C1c1cccc(Cl)c1 (stereo unspecified),.,.,-16,.,.,.
Cc1cc(C)c(NS(=O)(=O)c2ccc3c(c2)oc(=O)n3C)c(C)c1,.,-9%,?,-1%,-8%,.
Clc1ccc(OCc2nc(-c3ccccn3)no2)c(Br)c1,-15%,-48%,-61*,-3%,-8%,-2%
CCCOc1ccc(N2C(=O)CC(N3CC=C(c4ccccc4)CC3)C2=O)cc1 (stereo unspecified),28µM*,7%,-33,-7%,?,-1%
C=CCOc1ccccc1CN(C(=O)CCl)c1ccc2c(c1)OCO2,8.9µM*,?,-99*,-15%,-8%,7%
CC1COC2=C1C(=O)C(=O)c1c2ccc2c1CCCC2(C)C (stereo unspecified),.,-9%,.,.,.,1.6µM*
O=C(O)c1cccc(Nc2ccc3nonc3c2[N+](=O)[O-])c1,?,-11%,-3,7%,-2%,3%
Cc1cc(C)c2c(N)c3cccc(C)c3nc2n1,-8%,-12%,-99*,-2%,7%,-6%
CC(=O)ON(C(C)=O)S(=O)(=O)c1ccc(Cl)cc1,.,-1%,.,.,.,-29%
CCOc1ccc(N2C(=O)C(c3nnnn3Cc3ccccc3)N(CCOC)C2=O)cc1 (stereo unspecified),.,.,-21,.,.,.
CC[C@@]1(c2ccccc2C)C(=O)N(C(=O)OC)N1C(=O)OC,6.3µM*,-24%,18,-16%,-5%,-16%
Nc1c(C(=O)NCc2ccccc2)c2nc3ccccc3nc2n1-c1ccc2c(c1)OCO2,?,.,-77*,1%,8%,-10%
Nc1c(C(=O)NCCN2CCOCC2)c2nc3ccccc3nc2n1-c1ccccc1,-29%,-24%,-69*,5%,16%,-28%
Cc1ccc(C2C=C(c3ccc(F)cc3)Nc3nc(CCCO)nn32)cc1 (stereo unspecified),?,-15%,-10,0%,.,.
CCCN(CCC)S(=O)(=O)c1ccc(N2CCCCS2(=O)=O)cc1,-9%,14%,-3,2%,.,.
COc1ccc(C2C=C(c3ccc(F)cc3)Nc3nc(-c4ccc(Cl)cc4)nn32)cc1 (stereo unspecified),1%,?,-101*,-3%,.,.
COc1cccc(NCc2cccn2-c2nnc(N3CCC(C)CC3)s2)c1,-21%,0%,-24,0%,.,.
COc1ccccc1/C=N/NC(=O)C(=O)Nc1ccccc1OC(F)(F)C(F)F,0%,0%,?,3%,0%,1%
CCO[C@H]1OC(C(=O)O)=C[C@@H](c2ccc3c(c2)OCO3)[C@@H]1CCCO,-9%,-6%,-101*,-3%,4%,9%
Cc1nn(C)c(C(=O)Sc2ccccc2)c1[N+](=O)[O-],2.5µM*,-23%,34,-3%,?,-2%
COc1cc(C(=O)N2CC(=O)Nc3ccccc32)cc(OC)c1OC,.,-16%,-17,2%,1%,.
SMILES,Sm TGR inh,FMDV inh,HCMV inh,Tb PYK inh,RE007 growth inh,Giardia FBPA inh
Brc1ccc(-c2ccc(CNCCSc3nnnn3-c3ccccc3)o2)cc1,18µM*,0%,20,-7%,.,.
COc1ccc(C2=Nn3c(nnc3-c3ccccc3O)SC2)cc1OC,.,.,.,.,.,6%
CN1CC(C(=O)O)Cc2c1ccc1ccccc21 (stereo unspecified),20µM*,-14%,24,2%,-9%,10µM*
Cc1ccc(C(=O)Nc2ncc(Cc3ccc(SC(F)F)cc3)s2)cc1,-11%,-27%,-63*,-2%,19%,7%
CC1(c2ccccc2)CC(C)(C)N(C(=O)c2cccc(Cl)c2)c2ccccc21 (stereo unspecified),0%,3%,-72*,4%,.,.
CCN1CC(=O)Nc2cc(S(=O)(=O)N3CCOCC3)ccc21,-21%,-13%,-60*,-17%,1%,5%
Cc1ccc2nc(SC(C)C(=O)Nc3cccc([N+](=O)[O-])c3)[nH]c2c1 (stereo unspecified),-5%,?,-67*,-19%,-26%,-12%
CCOC(=O)c1cccn1C1C(=O)N(Cc2ccc(OC)cc2)c2ccc(F)cc21 (stereo unspecified),.,.,-10,.,.,.
O=C(Cc1sc(-c2ccccc2)nc1-c1ccccc1)Nc1ccc(Cl)cc1,19%,-16%,-76*,-1%,2%,4%
CC1CCC[C@H](O)CCCCCc2cc(O)cc(O)c2C(=O)O1 (stereo partly specified),8%,35µM*,?,-13%,-2%[18.4 µM],14%
CCN(c1ccc(C)cc1)S(=O)(=O)c1nnc(NC(=O)c2ccco2)s1,22µM*,14%,-6,-13%,-6%,18%
Cc1cccc(C(c2sc3nc(-c4ccco4)nn3c2O)N2CCN(c3ccccc3)CC2)c1 (stereo unspecified),-1%,3%,15,0%,.,.
C/C(=N\OCc1cccc(C(=O)O)c1)c1ccc(Cl)cc1,0%,10µM*,74,-5%,?,26%
O=C(NC1CCN(Cc2ccccc2)CC1)c1ccc2c(c1)[nH]c(=O)n2Cc1ccc(F)cc1,4%,?,-86*,3%,-5%,10%
COC(=O)N1C(=O)[C@](c2ccccc2)(C(C)C)N1C(=O)OC,0%,-26%,19,-7%,-6%,-6%
O=c1[nH]c(CN2CCCC2)nc2sc3c(c12)CCC3,-25%,-1%,0,0%,-11%,-6%
COC(=O)C(O)(c1ccc(NC(=S)NC(=O)c2ccccc2)cc1)C(F)(F)F (stereo unspecified),28µM*,-5%,-20,-2%,-1%,-23%
Cc1ccccc1Cn1cnc2c(cnn2C(C)(C)C)c1=O,5%,0%,6,2%,2%,0%
CC[C@]1(c2cccc(C)c2)C(=O)N(C(=O)OC)N1C(=O)OC,1.8µM*,?,84,-1%,-11%,-7%
